The campaign covered roughly 360,000 compounds. About 7,300 (2%) were called active. Cut-off read from the data, not from the text of the source: active = inhibition above about 50%; inactive = the rest. Shown is part of a subset that was picked to be rich in actives.
assay: blockers of TWEAK-induced Fn14 reporter activity – luciferase reporter cells, uHTS, primary screen (AID 1159606); conditions: TWEAK-stimulated Fn14 reporter cells, luciferase luminescence, 8 h; at 10 µM; hits give high values

inhibition, inactive:
Cc1ccc(N(CC(=O)Nc2cc(C)cc(C)c2)S(=O)(=O)c2cccc3nonc23)cc1 9.38%, O=C(CCS(=O)(=O)c1ccccc1)Nc1nc2c(s1)CCCC2 22%, CCNC(=O)c1cc2c(c(-c3cccc(-c4cncnc4)c3)n1)[C@H](CCO)N(C(C)=O)C2 -9.64%, COc1ccccc1/C=C/C=N/n1c(-c2ccc(Cl)cc2Cl)n[nH]c1=S -13.9%, O=C(COC(=O)/C=C/c1ccc(Cl)cc1)NC1CCS(=O)(=O)C1 (centres undefined) -27.7%, O=C(c1c(Cl)cccc1Cl)N1CCN(c2cccc3[nH]ccc23)CC1 -30.3%, COC(=O)CCCCC1=CCC2C(=O)C=C(O)C2C1 (centres undefined) -0.75%, CCOc1c(Nc2cccc(Cl)c2)c(=O)c1=O 6.24%, O=C(Nc1ccc(Cl)cc1)/C(=C1\CCCN1)[N+](=O)[O-] -36.6%, COCOCCn1cc(CN2CCS(=O)(=O)N(Cc3ccc(-c4ccc(OC)cc4)cc3)C(CC(C)C)C2=O)nn1 (centres undefined) -6.75%, O=C(CN1CCN(S(=O)(=O)c2ccc(F)cc2)CC1)NC1CC1 0.09%, COCn1c(C(O)c2ccccc2)cc2ccccc21 (centres undefined) 3.63%, COC(=O)c1onc(-c2c(OC)cc(OC)cc2OC)c1C(=O)OC 10.7%, C[C@@H]1CN([C@@H](C)CO)C(=O)CCCn2nncc2CO[C@H]1CN(C)Cc1ccc(C(F)(F)F)cc1 1.47%, Cc1ccc(-c2nc(C#N)c(NCCCn3ccnc3)o2)cc1 -18.1%, COc1cc2c(C(=O)N3CCN(C)CC3)c(CSc3ccccc3)n(C)c2cc1Br 0.16%, COc1ccc(COC(=O)c2n[nH]c3ccccc23)cc1F -8.86%, O=C(/C=C/[C@H]1O[C@@H](n2cnc3c(NC(=O)c4ccccc4)ncnc32)[C@H](O)[C@@H]1O)NCc1ccccc1 -7.74%, Cc1ccn2c(-c3csc(Nc4ccc(C(=O)O)cc4)n3)c(C)nc2c1 21.8%, Cc1nc(SCC(=O)c2ccccc2)c([N+](=O)[O-])[nH]1 9.51%, Cc1ccc(NNC(=O)C2CCC2)cc1C -5.21%, Cc1ccc(CCN2CC(C(=O)O)CC2=O)cc1 (centres undefined) -5.87%, CN(C)NC(=O)c1csnc1-c1c(Cl)cccc1Cl 4.17%, CC(=O)c1cccc(-c2cnc3c(NC=O)cc(-c4cccc(C(=O)N(C)C)c4)cn23)c1 6.56%, CCCOc1ccc(F)cc1-c1cc(C(=O)Nc2ccc(F)cc2)[nH]n1 37.3%, O=C1C2C3C=CC(C4CC34)C2C(=O)N1c1nccs1 (centres undefined) 17.6%, Cc1cc([N+](=O)[O-])nn1CC(=O)Nc1ccc(Cc2ccncc2)cc1 8.17%, Cc1cc(C)c(C)c(S(=O)(=O)Nc2ccc(O)cc2)c1C 22.9%, Cc1noc(C)c1-c1nc(CSc2ccc(Cl)cc2)no1 -29%, CCn1c(SCC(=O)Nc2cc(C)c(Cl)cc2OC)nnc1-c1ccco1 -18.4%, N#Cc1ccc(-c2ccc(F)cc2)nc1Sc1ccccc1 -0.84%, C=CCn1c(CNS(=O)(=O)c2ccc(Br)cc2)nnc1SC 8.19%, O=C(CSc1cccc[n+]1[O-])c1ccc(-c2ccccc2)cc1 2.59%, CC(C)Sc1ncnc2c1cnn2-c1ccccc1 15.4%, Oc1c(CN2CCOCC2)ccc(CN2CCOCC2)c1O 2.4%, COC(=O)CSc1ncnc2c1cnn2-c1ccc(C)cc1C -11.2%, O=S(=O)(Nc1ccc(OC(F)(F)F)cc1)c1cccc2nonc12 -6.65%, O=C(OCc1nnc(-c2ccccc2)o1)c1cc(=O)[nH]c2ccccc12 -0.55%, COC(=O)[C@]12CCCCC=C1N(Cc1ccco1)C(=O)[C@H](CC(=O)NCCCCc1ccccc1)C2 16.9%, CC(=O)C1=CCC(c2ccccc2)N(S(=O)(=O)c2ccc(C)cc2)C1 (centres undefined) 15.7%, Cc1nc(N2CCN(c3ccccn3)CC2)c2c(C)c(C(=O)Nc3ccc(F)cc3)sc2n1 18.8%, O=C(COC(=O)c1ccco1)Nc1ccc(Cl)cn1 -3.57%, CCOC(=O)c1cc(NC(=O)SCC(=O)O)c(C)nc1C -2.03%, Cn1c(=O)c2c(nc(Br)n2CCSc2nc3ccccc3o2)n(C)c1=O 7.06%, O=C(NCC(=O)N1CCN(c2ccccc2O)CC1)c1ccc2ccccc2c1 -22.9%, COc1ccc(/C=C/c2noc(-c3ccccc3OC(C)=O)n2)cc1 48.5%, Cc1oc2cc([N+](=O)[O-])c(O)c([N+](=O)[O-])c2c1C(=O)c1ccc(Br)cc1 20%

inhibition, active:
CCCCCc1ccc(-c2ccc(C(=O)O)cc2)nc1 87.5%, Oc1cccc2ccc(/C=C/c3ccc(Br)s3)nc12 57.6%, Cc1ccc(C)c(N2CCN(C(=O)CCCCn3c(=O)[nH]c4ccccc4c3=O)CC2)c1 50.3%, OCCN1CCN(C(=S)c2ccc(-c3ccccc3)cc2)CC1 54.4%, N#Cc1ccc(C(=O)Nc2nc(-c3cccs3)c(C(=O)C(F)(F)F)s2)cc1 58.4%, Cc1ccc(N(Cc2cc(=O)[nH]c3ccccc23)C(=O)CCl)cc1 52.1%, CCSc1nsc(NC(=O)Nc2cccc(C(C)=O)c2)n1 87.9%, Cc1ccc(-n2c(-c3ccc(Cl)cc3)n[nH]c2=S)cc1 104%, COc1ccc(C)cc1S(=O)(=O)N(CC(=O)Nc1cccc([N+](=O)[O-])c1)c1ccc(C)cc1 61.9%, C=C(C)C(=O)O[C@H]1C/C(C)=C\C(=O)/C=C(\C)[C@H](O)[C@@H]2OC(=O)C(=C)[C@@H]21 68.2%, COc1ccc(CCNc2cc(N3CCN(C(=O)c4ccccc4OC)CC3)ccc2[N+](=O)[O-])cc1OC 94.3%, C/C=C(/C)C(=O)OC1Cc2c(ccc3ccc(=O)oc23)OC1(C)C (centres undefined) 94.7%

Reference: PubChem BioAssay AID1159606 (Sanford-Burnham Center for Chemical Genomics, 2016)
